# GLP-1R inv ag = GLP-1 receptor (human) inverse agonism | P43220 | HEK293 GLP-1R CRE-luciferase, luminescence, 24 h; GLP-1R form is constitutively active | Potency, µM (top dose mostly 38.3 µM), usual class: inhibitors | actives 1.6% (n = 410,000) | AID 624417; also: nearly all actives have a fitted effect of over 55% in size
#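 Constitutively active GLP-1R drives a cAMP-responsive luciferase in stably transfected HEK293 cells; test compounds are added after overnight (12 h) attachment and left 24 hr, and signal loss in luminescence marks inhibition.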
# GLP1R cytotox = cytotoxicity in counter-screen for GLP-1R inverse agonists; HEK293 cAMP-luciferase reporter cells, luminescence, 24 h; Potency, µM (top dose mostly 38.3 µM), usual class: inhibitors; actives 0.13% (n = 410,000);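 also: loss of luciferase light is scored as toxicity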
#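 A 23 nL compound transfer followed 12 hours of cell culture at 37 deg C; exposure then lasted 24 hr. Luciferase assay detection reagent was dispensed and plates read for luminescence after a 12 min room-temperature wait.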
# VP16 counter = inhibits Gal4-VP16 luciferase reporter, ROR gamma counter-screen. AID 2546. actives 3.5% (n = 310,000). Drosophila S2 Gal4-VP16 UAS-luciferase, luminescence, 20 h. Potency, µM (highest dose often 53.6 µM), most hits filed as inhibitors;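 also: Gal4-VP16 expression switched on by copper sulfate through the metallothionein promoter; nearly all actives have a fitted effect of over 50% in size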
# RORg inh = blocks mouse ROR gamma transcriptional activity. P51450. Drosophila S2 Gal4-RORgamma UAS-luciferase reporter, 20 h. Potency, µM (top dose mostly 53.6 µM), actives largely listed as inhibitors. actives 5.4% (n = 310,000). AID 2551; also: nearly all actives have a fitted effect of over 60% in size
# Target sequence (P51450 whole entry, looked up, the tested form may be a part): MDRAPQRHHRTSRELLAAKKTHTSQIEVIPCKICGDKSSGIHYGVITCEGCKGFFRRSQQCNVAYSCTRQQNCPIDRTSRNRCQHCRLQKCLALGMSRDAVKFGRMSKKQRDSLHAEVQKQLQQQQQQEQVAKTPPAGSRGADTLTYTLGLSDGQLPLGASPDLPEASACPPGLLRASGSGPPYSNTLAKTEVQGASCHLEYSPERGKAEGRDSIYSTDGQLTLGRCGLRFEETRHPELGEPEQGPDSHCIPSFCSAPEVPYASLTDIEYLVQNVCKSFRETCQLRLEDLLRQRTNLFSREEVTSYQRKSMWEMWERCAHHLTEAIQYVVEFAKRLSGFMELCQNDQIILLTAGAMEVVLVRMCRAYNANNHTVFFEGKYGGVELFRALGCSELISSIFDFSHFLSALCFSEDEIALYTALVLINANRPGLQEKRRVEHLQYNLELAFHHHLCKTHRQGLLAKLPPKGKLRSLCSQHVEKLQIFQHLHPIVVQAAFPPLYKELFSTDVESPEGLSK
#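 Drosophila S2 cells stably expressing Gal4-DBD/mouse RORγ fusion under metallothionein promoter plus UAS-luciferase; compound 1 h, then 700 uM CuSO4 induction for 20 h at ambient temperature; inhibition read as reduced luminescence.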
# GLP1R ag = GLP-1 receptor (human) agonism | P43220 | HEK293 GLP-1R CRE-luciferase, luminescence, 4-6 h; cells express a hypersensitive GLP-1R form | Potency, µM (series often up to 45.6 µM), usual class: activators | actives 0.007% (n = 380,000) | AID 624172
# Numbers stand for hits; . = inactive; ? = inconclusive; / = not tested or not shown; [ ] = dose if it differs, or a comment. Rows were chosen to be rich in hits. Some 5.9% of all compounds tested hit in one or more screens of this group. Calls follow the shape of the dose curve; as a rule, active = well fitted curve in the direction sought with a large enough effect; inconclusive = small, poorly fitted or top-dose-only effect, or another doubt; inactive = no such curve, though single readings can be large; an effect the other way counts as inactive or inconclusive.
SMILES,GLP-1R inv ag,GLP1R cytotox,VP16 counter,RORg inh,GLP1R ag
Cc1cccc(NC(=O)c2ccc3c(c2)OCCO3)c1,11µM,.,?,?,.
O=c1c(N2CCc3ccccc3C2)csc2ccc(F)cc12,.,.,/,/,/
S=C(NCc1ccccc1)NCc1cccc(CNC(=S)NCc2ccccc2)c1,?,.,.,.[10 µM],.
CCOCCCn1c(-c2ccc(Cl)cc2)n[nH]c1=S,?,.,10µM,5.01µM,.
C=CCN(CC=C)C(=S)NC(=O)/C=C/c1ccc(OC)cc1,?,.,.,.,.
COCCN(Cc1cc2cc(C)ccc2n2nnnc12)C(=S)Nc1cccc(C)c1,.,.,.,?,.
CC(C)C(=O)Nc1ncc(Cc2ccccc2Cl)s1,.[0.307 µM],.[0.307 µM],.,?,.
COCCNc1ncnc2ccc(-c3cccc(OC)c3)cc12,/,/,.,?,/
Cc1[nH]n(-c2ccccc2)c(=O)c1C=Nc1ccc(S(=O)(=O)NC(N)=O)cc1,.,.,.,.,.
O=C(CCN1C(=O)/C(=C/c2cccs2)SC1=S)NC1=NCCS1,.,.,?,16µM,.
COc1cccc(N2CCN(C(=O)c3cc4c(s3)-c3c(C)cccc3OC4)CC2)c1,?,.,/,/,/
COc1cc(NC(=S)NC(=O)c2ccccc2F)ccc1NC(=O)c1cccs1,.,?,.,?,.
COC(=O)c1cc(N2C(=O)C3C(C2=O)C2(C)C=CC3(C)O2)ccc1Cl (stereo not drawn),/,/,5.6µM,3.5µM,/
Cc1ccc2[nH]c(-c3ccc(F)cc3F)cc(=O)c2c1,/,/,?,.,/
CC(C)Cc1cc(C(C)(C)C)ccc1OC(=S)N(C)C,?,.,.,13µM,.
C=CCn1c(-c2cc(Cl)ccc2OC)n[nH]c1=S,.,?,18µM,11µM,.
COC(=O)c1c(NC(=O)/C=C/C(=O)O)sc(C)c1-c1ccc(C)cc1,?,.,.[10 µM],?,.
O=C(Nc1ccccc1)C1=C[C@@H](c2ccc(Br)cc2)C[C@@H](OCCCCO)O1,?,.,7.1µM,?,.
Cc1onc(-c2c(F)cccc2Cl)c1C(=O)Nc1nnc(-c2ccccc2)s1,.,.,?,14µM,.
Cc1ccc(-c2nnc(-c3ccccc3)c(N3CCOCC3)n2)cc1,.,.,.,.,.
C/C(=N\Nc1nc(C)cc(-c2ccccc2)n1)c1cccc(N)c1,?,?,16µM,11µM,.
C=C(C)C(=O)/C=C/CCC/C=C/C(=O)OCC,/,/,.,.,/
CC(=O)Nc1ccc(S(=O)(=O)Oc2cccc(N3C(=O)C4CC=CCC4C3=O)c2)cc1 (stereo not drawn),.,.,.,.,.
COc1ccc(NC(=O)Cn2cc(S(=O)(=O)c3ccccc3)c(=O)c3cc(C)ccc32)cc1Cl,.,.,/,/,.
CC12CCC=CC1C(c1ccc(F)c(/C=C/c3ccccc3)c1)N(Cc1ccccc1)C2=O (stereo not drawn),/,/,.,.,/
SMILES,GLP-1R inv ag,GLP1R cytotox,VP16 counter,RORg inh,GLP1R ag
Cc1ccc(C)c(Nc2nnc(-c3ccc(C)c(S(=O)(=O)NCC4CCCO4)c3)c3ccccc23)c1 (stereo not drawn),11µM,.,/,/,/
COc1cc(C(=O)NC(=S)Nc2ccccc2N2CCCC2)cc(OC)c1OC,.,?,4µM,4.5µM,.
Cc1ccc(Cl)c(NC(=S)N(CCCN2CCOCC2)Cc2ccco2)c1,?,.,?,8.9µM,.
COc1ccc(C2C3=C(Nc4ncnn42)c2ccccc2CC3)cc1OC (stereo not drawn),/,/,.,.,/
CCN(CC)c1ccc(/C=N/NC(=O)C2CC2)cc1,.,.,.,.,.
O=C(Nc1nc(-c2ccccn2)cs1)c1ccc(Br)s1,.,.,1.3µM,1.3µM,.
O=C(NNC(=S)NC(=O)c1cccnc1)c1ccc(F)cc1,.,.,?,15.8µM,.
O=C(/C=C/c1ccccc1)NC(NC(=S)Nc1ccc(Cl)cc1)C(Cl)(Cl)Cl (stereo not drawn),?,?,10µM,?,.
CC(=O)Nc1ccc(N2C(=O)CC(Sc3nc4ccccc4s3)C2=O)cc1 (stereo not drawn),.,.,.[10 µM],2.24µM,.
CCOC(=O)c1c(-n2cnnn2)sc2c1CCCC2,.,.,.,.,.
O=C(O)CCC(=O)NNC(=O)c1ccc([N+](=O)[O-])cc1,.,.,.,.,.
Cc1nc2c(sc(=S)n2Cc2ccco2)c(=O)n1CC(=O)Nc1ccccc1,4.5µM,.,.,.,.
CCC1CCCCN1S(=O)(=O)c1ccc(C(=O)Nc2nnc(C3=COCCO3)o2)cc1 (stereo not drawn),.,.,1µM,0.89µM,.
